From PubChem BioAssay
In the library only some 7.1% were active in any assay of this set; here they are far more common.
PINK1 expr mod = changes PINK1 expression; PINK1 immunofluorescence, high-content cytometry, 24 h; Potency, µM (top dose mostly 76.6 µM), usual class: activators; 410,000 tested, 0.2% active; AID 624263; active = well fitted activation curve with a large enough effect; inconclusive = small, poorly fitted or top-dose-only effect; cell line not stated here; note: nearly all actives have a fitted effect of over 65% in size
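A stable cell line was treated with compounds at 5 concentrations for 24 hours, with CCCP as control. PINK1 levels and mitochondrial localization were measured by immunofluorescence with mitochondrial, cell and nuclear markers after fixation, read by laser-scanning cytometry.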
IL-1B inflam inh = inflammasome signaling inhibition, IL-1 beta readout. activity change, % at 57.5 µM. THP-1 LPS/ATP IL-1B secretion, AlphaLISA, 16 h; hits give low values. 360,000 tested, 4.7% active. AID 743279; in the data active = activity change below about -50%; inconclusive = mostly about -30% to -49%
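THP-1 cells pretreated 1 hr with compounds (up to 57.5 uM final), then stimulated with LPS (250 ng/mL final) plus ATP (1.25 mM final); secreted IL-1B measured by AlphaLISA after 16 hr, decreased signal indicating inhibition.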
S2 tox = viability counter-screen for ATXN expression inhibitors. S2 cells (HEK-293 line with an ATXN2-luciferase reporter) viability, CellTiter-Fluor protease fluorescence, 24 h. Potency, µM (top dose mostly 56.7 µM), hits mostly cytotoxic. 400,000 tested, 0.49% active. AID 651635; note: nearly all actives have a fitted effect of over 40% in size
MCF10A rerep = induces DNA re-replication in MCF 10a normal breast cells; MCF 10A DNA re-replication, Hoechst nuclear intensity, 48 h; Potency, µM (doses to about 46.1 µM), most hits filed as activators; 350,000 tested, 2.9% active; note: nearly all actives have a fitted effect of over 50% in size
SW480 rerep = inducers of DNA re-replication in SW480 colon cancer cells; 340,000 tested, 1.8% active; SW480 DNA re-replication, Hoechst DNA content imaging, 48 h; Potency, µM (top dose mostly 46.1 µM), hits mostly activators; AID 624297; note: nearly all actives have a fitted effect of over 55% in size
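Cells (250 per well) received 23 nL compound or DMSO by pin tool and were kept 48 hr at 37 C, 5% CO2. Nuclei were then stained with Hoechst for 40 min and scanned for DNA content.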
ATXN2 expr inh = inhibitors of ATXN2 expression; 360,000 tested, 0.72% active; HEK-293 ATXN2-luciferase reporter, luminescence, 24 h; Potency, µM (top dose mostly 57 µM), usual class: inhibitors; note: nearly all actives have a fitted effect of over 55% in size
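qHTS (up to 57 uM final) was run with 24 h compound exposure of reporter cells at 37 °C. Each well was multiplexed: SteadyGlo luminescence measured ATXN2-luciferase expression after a fluorogenic Gly-Phe-AFC viability readout (25 uM final).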
Hits are given with their value; 0 = inactive; ? = inconclusive; - = no result shown; ! = not active in a repeat; [ ] = remark or other dose. Unless noted, calls come from the whole dose curve; as a rule, active = well fitted curve in the direction sought with a large enough effect; inconclusive = small, poorly fitted or top-dose-only effect, or another doubt; inactive = no such curve, though single readings can be large; an effect the other way counts as inactive or inconclusive.

SMILES | PINK1 expr mod | IL-1B inflam inh | S2 tox | MCF10A rerep | SW480 rerep | ATXN2 expr inh
Cc1nc(-c2cccc(NC(=O)c3ccc(Cl)c(S(=O)(=O)N4CCCC4)c3)c2)cs1 | 0 | 0 | ? | - | - | -
O=C(NC1CN2CCC1CC2)c1cc(Cl)c([N+](=O)[O-])c2nc[nH]c12 (stereo not given) | 0 | -104 | ? | ? | 0 | 0
COCCCn1c(N)c(C(=O)OCCOC)c2nc3ccccc3nc21 | 0 | 0 | 0 | 0 | ? | 0
COc1ccc(S(=O)(=O)Nc2cc([N+](=O)[O-])ccc2OC)cc1 | 0 | 0 | ? | ? | ? | 0
CCOC(=O)[C@]12Cc3cc4c(cc3[C@H]1N(Cc1ccccc1)C(=O)c1ccccc12)OCO4 | 0 | 0 | ? | 0 | 0[9.22 µM] | ?
Oc1c(Cl)cccc1Cc1cc(Cl)cc(Cl)c1O | ? | ? | 0 | 11.6µM | 0 | ?
COC1C(O)C(C)OC(OC2CCC3(C)C(CCC4C3C(O)CC3(C)C(C5=CC(=O)OC5)CCC43O)C2)C1O (stereo not given) | 0 | 0 | ? | 0.26µM | 1.3µM | 0.4µM
CN1C(=O)NC(=O)/C(=C\C=C\c2ccccc2[N+](=O)[O-])C1=O | 0 | -98 | 28µM | ? | 15µM | 32µM
CCOC(=O)[C@]12Cc3cc(N(C)C)ccc3[C@H]1N(Cc1ccccc1)C(=O)c1ccccc12 | 0 | 0 | ? | 0 | 0 | ?
CC(NC(=O)c1cc(F)ccc1F)c1nnc2n1CCN(Cc1ccc(-c3ccccc3)cc1)CC2 (stereo not given) | 0 | - | ? | - | - | -
COc1ccc(-n2nnnc2C(CCc2ccccc2)N2CCC3(CC2)C(=O)NCN3c2ccccc2)cc1 (stereo not given) | 0 | -67.1 | ? | - | - | ?
CN1CCN(Cc2ccccc2Sc2ccccc2)CC1 | 0 | -80 | 0 | ? | ? | 0
COC1CC2C=C(C)C=CC=CC(=O)NC(c3ccccc3)CC=CCCC(O)CC(=O)C2=C1O (stereo not given) | 0 | -113 | 14µM | - | - | 2.8µM
CC1OC(O[C@H]2C[C@@H](O)[C@]3(CO)[C@@H]4C(CC[C@]3(O)C2)[C@@]2(O)CC[C@H](C3=CC(=O)OC3)[C@@]2(C)C[C@H]4O)C(O)C(O)C1O (stereo not given in full) | - | - | - | 0 | 0 | -
CC(=O)OC1CC(OC2C(O)CC(OC3C(O)CC(OC4CCC5(C)C(CCC6C5CC(O)C5(C)C(C7=CC(=O)OC7)CCC65O)C4)OC3C)OC2C)OC(C)C1OC1OC(CO)C(O)C(O)C1O (stereo not given) | 0 | -66 | ? | 0.18µM | 1.8µM | 0.32µM
CC1(C)c2[nH]c3ccccc3c2C[C@@H]2C(=O)N(Cc3ccccc3F)C(=O)N21 | 0 | - | 0 | ? | 0 | 0
CC(C)(C)OC(=O)NCc1ccc(CNC(=O)c2[nH]cnc2C(=O)Nc2ccccc2F)cc1 | 0 | 0 | ? | - | - | ?
CN1[C@H]2CC(OC(=O)[C@H](CO)c3ccccc3)C[C@H]1[C@H]1O[C@H]12 (stereo not given in full) | - | - | - | 0 | 0 | -
C#C[C@]1(O)CC[C@H]2[C@@H]3CCC4=CC(=O)CCC4(C)[C@H]3CCC21C (stereo not given in full) | - | - | - | 0 | 0 | -
CN(C)c1ccccc1 | 0 | 0 | 0 | - | - | -
O=C1NC(=O)N(Cc2ccc(F)cc2)C(=O)/C1=C/c1cccs1 | 0 | -100.9 | 0 | ? | ? | 0
CC1OC(O[C@H]2C[C@@H](O)[C@]3(CO)[C@H]4[C@H](O)C[C@]5(C)[C@@H](C6=CC(=O)OC6)CC[C@]5(O)[C@@H]4CC[C@]3(O)C2)C(O)C(O)C1O (stereo not given in full) | 0 | - | - | - | - | -
Cc1ccc(S(=O)(=O)NN=Cc2cc(Cl)ccc2O)cc1 | 0 | 0 | 0 | ? | 0 | 0
CC(=O)OC(C)(C)/C=C/C(=O)[C@](C)(O)C1[C@H](O)C[C@@]2(C)C3CC=C4C(C[C@H](O)C(=O)C4(C)C)[C@]3(C)C(=O)C[C@]12C (stereo not given in full) | 0 | -106 | ? | ? | ? | ?
CCCCCn1c(=O)c(C(=O)Nc2cc(C)ccn2)c(O)c2ccccc21 | 0 | 0 | ? | 0 | 0 | 0
SMILES | PINK1 expr mod | IL-1B inflam inh | S2 tox | MCF10A rerep | SW480 rerep | ATXN2 expr inh
Cc1nc2cc(C(F)(F)F)ccc2n1C1CCN(Cc2nnnn2Cc2ccc3c(c2)OCO3)CC1 | 0 | -71 | 0 | ? | 0 | 0
O=c1c2ccccc2nc(-c2ccccc2)n1-c1ccccc1 | 0 | 0 | ? | 0 | 0 | -
C[C@H]1[C@@H](OS(=O)(=O)O)C[C@@H]2C[C@H]([C@@H](O)c3cc(=O)[nH]c(=O)[nH]3)NC3=NC[C@H]1N32 | 0 | 0 | 0 | ? | ? | 10µM
CCNCCNc1ccc([N+](=O)[O-])c2cccnc12 | 0 | -61 | ? | 0 | 0 | 0
Cc1ccc(NC(=O)c2cc(-c3cc(Cl)ccc3C)n[nH]2)cc1NS(C)(=O)=O | 0 | 0 | 10µM | - | - | ?
O=C(CCS(=O)(=O)c1ccccc1)Nc1nnc(-c2ccco2)o1 | 0 | 0 | 0 | ? | 0 | 0
CCN(CC)CCO[C@H]1CC[C@@]2(C)C(=CC[C@@H]3[C@H]2CC[C@]2(C)C(=O)CC[C@H]32)C1 | - | - | - | 0 | 0 | -
COc1ccccc1CN1CCCC(C(=O)c2ccccc2OC)C1 (stereo not given) | 0 | 0 | 0 | 0 | 0 | 0
CCOC(=O)C1(CCOc2ccccc2)CCN(C2Cc3ccccc3C2)CC1 | ? | 0 | 0 | 9.2µM | 0 | 0
CC(C)CNc1c2c(nc3ccccc13)CCC2 | 0 | -60 | 0 | 0 | 0 | ?
CC1CC(C)(O)CC(C(O)CC2CC(=O)NC(=O)C2)C1=O (stereo not given) | 0 | -101.0 | ? | ? | ? | ?
CC12CC[C@H]3[C@@H](CCC4(O)C[C@H](O)CCC34/C=N/NC(=O)c3ccccc3[N+](=O)[O-])C1(O)CCC2C1=CC(=O)OC1 (stereo not given in full) | 0 | ? | ? | 16µM | 0 | ?
COC(=O)[C@H]1[C@H]2C[C@@H]3c4[nH]c5cc(OC)ccc5c4CCN3C[C@H]2C[C@@H](OC(=O)/C=C/c2cc(OC)c(OC)c(OC)c2)[C@@H]1OC | 0 | 0 | ? | 5.8µM | 18µM | 0
COCCCn1c(=O)/c(=C\c2ccccc2OC(F)F)s/c1=C(/C#N)C(=O)NCCOC | ? | 0 | - | 15µM | ? | 0
C[C@]12CC[C@H]3[C@@H](CC[C@@]45O[C@H]4C(O)=C(C#N)C[C@]35C)[C@H]1CC[C@H]2O | - | - | 0 | - | - | 0
c1ccc(N2CCC3(CCNCC3)CC2)cc1 | 0 | - | - | - | - | -
COCCCNC(=O)c1c(NC(=O)c2ccco2)n(Cc2ccccc2)c2nc3ccccc3nc12 | 0 | 0 | 0 | ? | ? | 0
O=C(CN1CCCCC1)NNC(=O)c1cccc(Br)c1 | 0 | 0 | 0 | 0 | 0 | 0
CN(C)c1c([N+](=O)[O-])cc(N2C(=O)C=CC2=O)cc1[N+](=O)[O-] | 0 | -98.6 | - | 13µM | 16.4µM | 35.5µM
COc1cc2c(cc1OC)C(C(=O)N(C)C1CCCCC1)C1CCCCN1C2=O (stereo not given) | 0 | 0 | 0 | ? | 0 | 0
C=CCO[C@@H](Cn1ccnc1)c1ccc(Cl)cc1Cl | - | - | 0 | - | - | -
NC(N)=N/N=C/c1ccc(N(c2ccccc2)c2ccccc2)cc1 | 0 | -54.8 | - | ? | ? | -
c1cc2n(c1)-c1c(ccc3c1OCO3)CNC2c1ccc2c(c1)OCO2 (stereo not given) | 0 | 0 | 0 | 0 | 0 | 0
CNCCC(Oc1ccc(C(F)(F)F)cc1)c1ccccc1 (stereo not given) | 0 | ? | 31.6µM | 0 | ? | 28.2µM!
Cc1cc(C=C2C(=O)N(C)C(=S)N(C)C2=O)c(C)n1C1CCCCC1 | 0 | 0 | 0 | 0 | 0 | 0
c1ccc(Nc2ccc(Nc3ccccc3)cc2)cc1 | 0 | 0 | 0 | 0 | ? | 0
O=c1c2ccccc2[se]n1-c1ccccc1 | 0 | -114.3 | ? | ? | 18.4µM | ?
